Screening data from PubChem BioAssay.
USP28 block: blocks human USP28 ubiquitin-rhodamine cleavage; Q96RU2; purified USP28, Ub-rhodamine cleavage fluorescence, 30 min; inhibition, % at 25 µM; actives 3% (n = 47,000)
USP30 block: inhibitors of human USP30 deubiquitinase; Q70CQ3; purified USP30, Ub-rhodamine cleavage fluorescence; inhibition, % at 25 µM; actives 5.3% (n = 47,000); AID 1645860
Target sequence (Q70CQ3 whole entry, looked up): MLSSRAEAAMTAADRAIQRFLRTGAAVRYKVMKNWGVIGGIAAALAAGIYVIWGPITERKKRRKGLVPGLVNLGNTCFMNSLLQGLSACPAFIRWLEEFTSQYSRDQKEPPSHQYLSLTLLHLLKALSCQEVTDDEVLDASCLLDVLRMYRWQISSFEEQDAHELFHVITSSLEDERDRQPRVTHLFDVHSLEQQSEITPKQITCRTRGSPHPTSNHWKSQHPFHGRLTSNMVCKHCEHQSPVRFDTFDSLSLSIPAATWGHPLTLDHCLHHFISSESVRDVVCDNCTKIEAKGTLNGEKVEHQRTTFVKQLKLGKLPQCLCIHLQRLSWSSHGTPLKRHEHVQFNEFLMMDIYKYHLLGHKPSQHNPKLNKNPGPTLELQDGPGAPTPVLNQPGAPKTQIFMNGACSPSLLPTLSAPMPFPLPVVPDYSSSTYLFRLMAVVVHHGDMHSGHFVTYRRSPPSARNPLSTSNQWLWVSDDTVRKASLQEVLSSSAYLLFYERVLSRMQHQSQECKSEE
USP10 block: blocks human USP10 ubiquitin-rhodamine cleavage. inhibition, % at 20 µM. actives 1.1% (n = 47,000). AID 1645856. purified USP10, Ub-rhodamine fluorescence, 60 min. Q14694
USP17 inh: blocks human USP17 ubiquitin-rhodamine cleavage. A8MUK1. purified USP17, Ub-rhodamine cleavage fluorescence, 3 h. inhibition, % at 50 µM. actives 6.5% (n = 47,000). AID 1645855
USP8 block: inhibitors of human USP8 deubiquitinase. actives 4.2% (n = 47,000). AID 1645853. inhibition, % at 20 µM. purified USP8, Ub-rhodamine cleavage fluorescence, 30 min. P40818
Starred values were filed as active, the others as inactive; i = inactive; x = no result given. An excerpt weighted towards active compounds, which were near 13% of everything screened. No stated cut-off is given here; in the data, active means inhibition above about 30%; inactive means the rest.

SMILES | USP28 block | USP30 block | USP10 block | USP17 inh | USP8 block
COc1cc(C(=O)N(Cc2cc(=O)[nH]c3ccccc23)C(C)C)cc(OC)c1OC | 14 | 31* | 1 | 19 | 19
CCC(C)[C@H](NC(=O)N1CCn2c1nc1ccccc12)C(=O)NCCc1ccccc1 (stereo partly drawn) | 25 | 30* | 0 | 35* | 7
O=C(NCCCN1CCCC1)c1cccc(Cl)c1 | -8 | -10 | -3 | -11 | -44
O=C(c1ccc(N2C(=O)CCS2(=O)=O)cc1)N(Cc1ccccc1)c1ccccc1 | x | x | 1 | 18 | 4
CN1[C@@H](CCC(=O)N2CCN(c3ccccn3)CC2)CNC(=O)[C@@H]2[C@H]1CCN2Cc1ccc(CO)o1 | -13 | -24 | -1 | -10 | -11
CCS(=O)(=O)N1CCC2(CC1)CN(Cc1ccccn1)C(=O)CO2 | -25 | -39 | -4 | -24 | -115
Cc1ccc(S(=O)(=O)N2CCOCC2)cc1C(=O)N(C)Cc1ccccc1 | 2 | 14 | -3 | 8 | 0
CCCc1noc(-c2ccnc(-n3ncc(C(=O)N4CCCC4)c3C)c2)n1 | 2 | -13 | 0 | 1 | 0
Cc1ccc(-n2nnc(C(=O)Nc3ccc(C)c(C)c3)c2C)cc1 | 12 | 27 | 4 | 19 | 40*
CCCc1nc2ccccc2n1CC(=O)NCCc1ccc(S(N)(=O)=O)cc1 | -43 | -184 | -4 | 22 | 24
Cc1ccccc1Cn1cc(S(=O)(=O)N2CCCCCC2)ccc1=O | 10 | 37* | 2 | 21 | 14
Cc1nc(SCc2ccccc2C)c2oc3ccccc3c2n1 | x | x | 2 | 60* | 6
COC(=O)c1sccc1NC(=O)c1cccs1 | 11 | 26 | 7 | 30* | 4
O=C(NCC1COc2ccccc2O1)c1ccc2c(c1)OCO2 (stereo not drawn) | 11 | -8 | 1 | -5 | 2
Cc1ccc(NC(=O)c2ccc3nn(CC(=O)Nc4ccc(C)cc4C)c(=O)n3c2)cc1 | -19 | -50 | 3 | -18 | 53*
CC1CC(=O)c2c(cc3c(-c4c(O)cc(O)c5c(O)c6c(cc45)OC(C)CC6=O)c(O)cc(O)c3c2O)O1 (stereo not drawn) | 85* | 9 | 83* | 88* | 78*
Cn1c(=O)n(Cc2cccnc2)c(=O)c2cnc(-c3ccncc3)nc21 | -5 | -11 | 0 | -12 | -24
Cc1nn(-c2ccc3nncn3n2)c2c1C(c1ccc(C(C)C)cc1)CC(=O)N2 (stereo not drawn) | 16 | 45* | 0 | 19 | 17
Cc1cccc(C)c1NS(=O)(=O)c1ccc2c(c1)N(C)CCO2 | -2 | -18 | 6 | -7 | -9
O=C(COc1cccc(-n2cnnn2)c1)Nc1cccc(F)c1 | -4 | -3 | -1 | -6 | -23
Cc1ccnc(NC(=O)c2ccn(COc3ccc(Cl)cc3)n2)c1 | 25 | 72* | 3 | 47* | 31*
COc1cccc(CNC(=O)c2nc3c(s2)CCNCC3)c1 | 7 | -9 | -6 | 34* | 54*
O=C(NC1CCCC1)C(c1ccc(N2CCOCC2)cc1)N(Cc1ccccc1Cl)C(=O)c1ccco1 (stereo not drawn) | -9 | -3 | 0 | 7 | 0
Cc1nc2c(c(-c3ccc(O)cc3)n1)CCNCC2 | -1 | -10 | -7 | 13 | 46*
Cc1nccc(-c2sc(C3CCN(C(=O)c4ccncc4)CC3)nc2C)n1 | -4 | 0 | 7 | -5 | 2
SMILES | USP28 block | USP30 block | USP10 block | USP17 inh | USP8 block
Cc1onc(-c2ccccc2)c1CNC(=O)c1ccccc1C(=O)O | 10 | 25 | 5 | 12 | 12
O=C1CCSc2ccc(Cl)cc2N1Cc1cccc(F)c1 | 37* | 34* | 5 | 18 | 8
COc1cc2c(C#N)c(OC)nc3c2c(n1)NC(C)(c1ccc(Br)cc1)N3 (stereo not drawn) | 9 | -16 | -7 | 0 | 85*
O=C(Cn1cccnc1=O)N1Cc2cc(Cl)ccc2OC2(CCOCC2)C1 | -2 | -5 | 1 | 2 | 5
COc1ccc(-c2cc(C(=O)Nc3n[nH]c4nc(C)ccc34)[nH]n2)c(OC)c1 | 4 | 4 | 1 | 32* | 56*
Cc1ccc(C)c(NC(=O)c2cn(-c3ncccc3-c3nc(C)no3)cn2)c1 | -3 | 0 | -2 | -6 | -10
COc1ccc(OCc2ncc(C(=O)O)c(-c3ccncc3)n2)cc1 | -7 | -87 | -7 | -24 | -45
Cc1ccc(C2CC(=O)C3=C(C2)Nc2ccccc2N(C(=O)c2ccccc2)C3c2ccccc2)cc1 (stereo not drawn) | 23 | 43* | 10 | 26 | 30*
c1ccc(-c2cc(Nc3c4c(nc5ccccc35)CCCC4)n[nH]2)cc1 | -14 | -45 | -2 | 44* | 2
O=C(CC(c1ccccc1)c1ccccc1)NCc1ccccc1F | -3 | 17 | 6 | 3 | 5
CC1(C)Cc2c(c(-c3ccco3)nc3sc4c(NCCCN5CCOCC5)ncnc4c23)CO1 | -18 | -105 | -3 | -6 | -4
O=C(c1ccc(F)cc1F)N1CCN(S(=O)(=O)c2cc(Cl)cc(Cl)c2)CC1 | -1 | 6 | 1 | -11 | -11
Cc1oc2ncn3nc(C(C)Oc4cccc5ccccc45)nc3c2c1C (stereo not drawn) | -9 | -144 | -11 | 32* | 78*
COc1ccc(C(C)NC(=O)c2cnc(-c3ccccc3)nc2-c2ccncc2)cc1 (stereo not drawn) | -126 | i | -9 | 40* | 5
COc1ccc(CCn2c(-c3ccccc3)cn3c4c(=O)n(C)c(=O)n(C)c4nc23)cc1OC | 16 | 39* | 2 | 10 | -38
Cc1ccc2c(c1)c(=O)c(C(=O)c1ccccc1)cn2CC(=O)Nc1ccccc1 | -29 | -44 | 27 | 59* | 89*
CN1CCN(C(=O)c2cc3cc(F)ccc3[nH]2)CC(C(N)=O)C1 (stereo not drawn) | -9 | 0 | 2 | 1 | 0
CC1Oc2ccccc2N(Cc2nc(-c3ccccc3)no2)C1=O (stereo not drawn) | 7 | 3 | 6 | 40* | -1
COc1ccccc1NS(=O)(=O)c1cccc(NC(=O)CCc2nc3ccccc3s2)c1 | 25 | -125 | -1 | 61* | 23
O=C(NC(C(=O)OCc1ccccc1)c1ccccc1)c1ccccc1 (stereo not drawn) | 9 | 32* | 6 | 26 | 4
O=C(c1ccoc1)N1CCCC(Nc2ncnc3c2CCC3)C1 (stereo not drawn) | 0 | -16 | -3 | -3 | 1
